Results filed as inconclusive are left out. Calls of active or inactive are those of the source. Unless noted, calls come from the whole dose curve.
What was measured:
[1] = Nuclear factor erythroid 2-related factor 2/antioxidant responsive element (Nrf2/ARE) small molecule agonists: qHTS cell viability counter screen in human keratinocytes (AID 1919968; active = well fitted curve in the direction sought with a large enough effect in the repeat runs; an effect the other way counts as inactive or inconclusive; note: nearly all actives have a fitted effect of over 55% in size)
Outline: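 KeratinoSens cells (HaCaT keratinocytes stably carrying an ARE-luciferase reporter) were seeded at 1,500 cells/well and rested 5 h at 37 C/5% CO2. They were then exposed to compounds in DMSO for 23 h. Viability was read by CellTiter-Fluor fluorescence after 1 h.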

[2] = Nuclear factor erythroid 2-related factor 2/antioxidant responsive element (Nrf2/ARE) small molecule agonists: luciferase reporter gene qHTS assay in human keratinocytes (AID 1919969); note: nearly all actives have a fitted effect of over 35% in size
[3] = target: Gonadotropin-releasing hormone receptor (Homo sapiens) (UniProt P30968); assay: Human gonadotropin-releasing hormone receptor (GnRHR) small molecule agonists, calcium flux assay in GnRHR-HEK293 cells (AID 1920063); note: nearly all actives have a fitted effect of over 35% in size
Outline: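 HEK293 cells stably expressing human GnRHR were plated 18 h at 37 °C, loaded with calcium dye 1 h at 37 °C, then given compound in agonist mode; fluorescence (Ex/Em 480/540) read kinetically for 3 min at 1 s intervals.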

[4] = target: KiSS-1 receptor (Homo sapiens) (UniProt Q969F8); assay: Human kisspeptin (KISS1R) small molecule agonists, calcium flux assay in KISS1R-HEK293 cells (AID 1920064; active = well fitted curve in the direction sought with a large enough effect in the repeat runs; an effect the other way counts as inactive or inconclusive)
Outline: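 HEK293 cells stably expressing human KISS1R were plated 18 h at 37 °C, loaded with calcium dye for 1 h at 37 °C, then given compound by pin tool. Fluorescence (Ex/Em 480/540) was read kinetically for 3 min.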

[5] = G protein-coupled receptor (GPCR) small molecule agonists, calcium flux assay: HEK293 wild type cell line counter screen (AID 1920065)
Outline: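 Cells were plated and cultured 18 h at 37 C/5% CO2, then loaded with calcium dye for 1 h at 37 C. Compounds in DMSO were pin-transferred in agonist mode, and fluorescence (Ex/Em 480/540) was read kinetically for 3 min at 1 s intervals.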

[6] = p53 small molecule agonists, cell-based qHTS assay with human liver microsomes (AID 1963577)
Outline: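 p53RE-bla cells, 4,000/well, compound added after 5 h, with human liver microsomes 0.5 mg/mL and NADPH 0.5 mg/mL final; 16 h at 37 C, then LiveBLAzer 2 h RT, fluorescence.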

[7] = p53 small molecule agonists, cell-based qHTS assay with rat liver microsomes (AID 1963578)
Outline: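 p53RE-bla cells, 4,000/well, pre-incubated 5 h, then given compounds plus rat liver microsomes (0.5 mg/mL final) and NADPH (0.5 mg/mL final). Incubation 16 h at 37 C; beta-lactamase reporter read by LiveBLAzer fluorescence after 2 h at room temperature.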

[8] = p53 small molecule agonists, cell-based qHTS assay with human liver microsomes: qHTS cell viability counter screen (AID 1963579); note: nearly all actives have a fitted effect of over 45% in size
Outline: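 p53RE-bla cells, 4,000/well, dosed 5 hours after plating, with human liver microsomes (0.5 mg/mL final) plus NADPH (0.5 mg/mL final), 16 hours at 37 C. Viability read as CellTiter-Glo luminescence after 30 min at room temperature.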

[9] = p53 small molecule agonists, cell-based qHTS assay with rat liver microsomes: qHTS cell viability counter screen (AID 1963580); note: nearly all actives have a fitted effect of over 45% in size
Outline: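 p53RE-bla HCT-116 cells (4,000/well) rested 5 h at 37 C, then given Tox21 compounds in DMSO with rat liver microsomes (0.5 mg/mL final) plus NADPH (0.5 mg/mL final) for 16 h at 37 C. Viability read by CellTiter-Glo luminescence after 30 min at room temperature.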

[10] = p53 small molecule agonists, cell-based qHTS assay: qHTS cell viability counter screen (AID 1963581); note: nearly all actives have a fitted effect of over 45% in size
Outline: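 p53RE-bla HCT-116 cells were exposed to compounds for 16 h at 37 C; after the beta-lactamase FRET read in the same wells, CellTiter-Glo was added and luminescence (intracellular ATP) read after 30 min at room temperature.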

[11] = p53 small molecule agonists, cell-based qHTS assay (AID 1963582; active = well fitted activation curve with a large enough effect in the signal ratio in the repeat runs, not every such curve was filed as active; the % refers to the signal ratio)
Outline: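 p53RE-bla beta-lactamase reporter cells rested 5 h at 37 C/5% CO2, then received compounds in DMSO by pin transfer and were incubated 16 h at 37 C. LiveBLAzer B/G FRET substrate was loaded for 2 h at room temperature before fluorescence reading.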

[12] = target: 5-hydroxytryptamine receptor 2A (Homo sapiens) (UniProt P28223); assay: 5-hydroxytryptamine receptor 2A (HTR2A) small molecule antagonists, cell-based qHTS assay (AID 1963586); note: nearly all actives have a fitted effect of over 45% in size
Outline: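 Antagonist-mode intracellular calcium assay: DOI (4 nM) added after 5 min compound pre-incubation at room temperature to dye-loaded HTR2A-CHO cells. Fluorescence followed for 3 min, sampled every second.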

[13] = target: 5-hydroxytryptamine receptor 2A (Homo sapiens) (UniProt P28223); assay: 5-hydroxytryptamine receptor 2A (HTR2A) small molecule agonists, cell-based qHTS assay (AID 1963587); note: nearly all actives have a fitted effect of over 30% in size
Outline: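 HTR2A-CHO cells, plated 18 h at 37 C/5% CO2, dye-loaded 1 h at 37 C; compounds in DMSO added by pin tool (agonist mode). Intracellular calcium flux read as kinetic fluorescence on FDSS over 2 min at 1 s intervals.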

[14] = target: Muscarinic acetylcholine receptor M1 (Homo sapiens) (UniProt P11229); assay: Cholinergic receptor muscarinic 1 (CHRM1) small molecule antagonists, cell-based qHTS assay (AID 1963588); note: nearly all actives have a fitted effect of over 40% in size
Outline: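 CHRM1-CHO calcium-flux assay, antagonist mode. Cells were seeded 18 h, dye-loaded 1 h at 37 C and given compound for 5 min at RT, then acetylcholine was added at 50nM. FDSS fluorescence was read 3 min; 15 concentrations, three runs.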

[15] = target: Muscarinic acetylcholine receptor M1 (Homo sapiens) (UniProt P11229); assay: Cholinergic receptor muscarinic 1 (CHRM1) small molecule agonists, cell-based qHTS assay (AID 1963589); note: nearly all actives have a fitted effect of over 35% in size
Outline: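 CHO cells stably expressing human CHRM1, seeded 18 h at 37 C/5% CO2, dye-loaded 1 h at 37 C, then given compound in agonist mode; intracellular calcium fluorescence read kinetically at 1 s intervals. Fifteen concentrations, three independent runs.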

[16] = cAMP Responsive Elements (CRE) small molecule agonists, cell-based qHTS assay (AID 1963590)
Outline: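 CRE-bla HEK 293T cells in DMEM with 10% dialyzed FBS, NEAA, pyruvate and 25 mM HEPES were plated 18 h at 37 C/5% CO2, then exposed to compounds in DMSO for 3 h before LiveBLAzer B/G FRET substrate addition.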

[17] = cAMP Responsive Elements (CRE) small molecule antagonists, cell-based qHTS assay (AID 1963591; active = well fitted inhibition curve with a large enough effect in the signal ratio in the repeat runs, not every such curve was filed as active; the % refers to the signal ratio)
Outline: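 CRE-bla HEK293T cells were plated 18 h at 37 °C/5% CO2, pinned with compound in DMSO, then stimulated with NKH477 at 0.25 uM final for 3 h. LiveBLAzer B/G FRET substrate was added and plates incubated 2 h at room temperature.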

[18] = target: Beta-2 adrenergic receptor (Homo sapiens) (UniProt P07550); assay: Adrenergic beta2 receptor (ADRB2) small molecule antagonists, cell-based qHTS assay (AID 1963592); note: series mostly up to about 92 µM; nearly all actives have a fitted effect of over 50% in size
Outline: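 Cells (CHO, stable ADRB2 overexpression) incubated 18-20hr at 37C; compounds added from DMSO; agonist mix (1nM isoproterenol, 100uM IBMX, 25uM Ro-20-1724) added; 0.5hr RT; d2-cAMP and anti-cAMP-cryptate added; 1hr RT; 665/615 nm read.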

[19] = target: D(2) dopamine receptor (Homo sapiens) (UniProt P14416); assay: Dopamine D2 receptor (DRD2) small molecule agonists, cell-based qHTS assay (AID 1963594); note: nearly all actives have a fitted effect of over 35% in size
Outline: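 HEK293 cells stably expressing DRD2 were cultured 24 h at 37 C, then given Ro20-1724 (0.1 mM final) and compounds for 10 min at room temperature. NKH477 (200nM) was then added for 30 min. cAMP was read by HTRF.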

[20] = target: D(2) dopamine receptor (Homo sapiens) (UniProt P14416); assay: Dopamine D2 receptor (DRD2) small molecule antagonists, cell-based qHTS assay (AID 1963595; active = well fitted inhibition curve with a large enough effect in the signal ratio in the repeat runs, with a control signal flat; the % refers to the signal ratio)
Outline: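 HEK293 cells stably expressing DRD2, preincubated with 0.1 mM Ro20-1724 and compounds 10 min, were stimulated with 200 nM NKH477 plus 12 nM quinpirole for 30 min at room temperature; cAMP measured by HTRF (665/620 nm).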

Measured: Potency

Sequence of Beta-2 adrenergic receptor (Homo sapiens) (P07550 whole entry, looked up): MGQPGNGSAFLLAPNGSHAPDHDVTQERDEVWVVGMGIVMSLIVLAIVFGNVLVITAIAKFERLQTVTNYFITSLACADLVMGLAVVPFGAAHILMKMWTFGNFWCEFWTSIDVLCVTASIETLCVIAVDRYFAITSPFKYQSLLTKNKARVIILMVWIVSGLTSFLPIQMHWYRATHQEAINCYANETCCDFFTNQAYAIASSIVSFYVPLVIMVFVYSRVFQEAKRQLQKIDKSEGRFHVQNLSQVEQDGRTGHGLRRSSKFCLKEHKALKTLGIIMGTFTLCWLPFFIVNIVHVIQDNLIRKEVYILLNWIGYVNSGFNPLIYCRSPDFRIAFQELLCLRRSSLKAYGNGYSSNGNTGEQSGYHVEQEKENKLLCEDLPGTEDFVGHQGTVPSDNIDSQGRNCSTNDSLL
Sequence of D(2) dopamine receptor (Homo sapiens) (P14416 whole entry, looked up): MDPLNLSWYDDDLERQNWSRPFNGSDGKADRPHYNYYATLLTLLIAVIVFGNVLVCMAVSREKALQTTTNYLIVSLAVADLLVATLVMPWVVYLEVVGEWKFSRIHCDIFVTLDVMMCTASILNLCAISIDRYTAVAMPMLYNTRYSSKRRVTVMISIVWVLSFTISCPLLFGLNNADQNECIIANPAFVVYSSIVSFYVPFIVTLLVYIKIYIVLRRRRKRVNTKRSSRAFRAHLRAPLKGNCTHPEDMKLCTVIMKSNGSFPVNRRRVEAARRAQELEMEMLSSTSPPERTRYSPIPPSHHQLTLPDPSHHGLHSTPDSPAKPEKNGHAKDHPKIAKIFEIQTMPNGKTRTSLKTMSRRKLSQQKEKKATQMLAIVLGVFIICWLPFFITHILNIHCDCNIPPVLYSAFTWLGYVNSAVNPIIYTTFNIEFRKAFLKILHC
Sequence of 5-hydroxytryptamine receptor 2A (Homo sapiens) (P28223 whole entry, looked up): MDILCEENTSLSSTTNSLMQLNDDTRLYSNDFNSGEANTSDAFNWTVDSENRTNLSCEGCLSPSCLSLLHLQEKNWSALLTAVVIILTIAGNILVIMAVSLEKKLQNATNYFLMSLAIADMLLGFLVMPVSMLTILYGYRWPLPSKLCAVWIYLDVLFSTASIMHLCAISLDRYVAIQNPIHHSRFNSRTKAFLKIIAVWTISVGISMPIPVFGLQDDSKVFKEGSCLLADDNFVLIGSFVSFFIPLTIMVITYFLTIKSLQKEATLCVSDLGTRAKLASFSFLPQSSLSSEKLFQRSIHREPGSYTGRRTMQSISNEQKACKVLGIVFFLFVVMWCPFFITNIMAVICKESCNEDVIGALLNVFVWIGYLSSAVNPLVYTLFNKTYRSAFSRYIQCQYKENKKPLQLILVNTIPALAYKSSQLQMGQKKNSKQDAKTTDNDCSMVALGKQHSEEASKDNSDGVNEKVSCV
Sequence of KiSS-1 receptor (Homo sapiens) (Q969F8 whole entry, looked up): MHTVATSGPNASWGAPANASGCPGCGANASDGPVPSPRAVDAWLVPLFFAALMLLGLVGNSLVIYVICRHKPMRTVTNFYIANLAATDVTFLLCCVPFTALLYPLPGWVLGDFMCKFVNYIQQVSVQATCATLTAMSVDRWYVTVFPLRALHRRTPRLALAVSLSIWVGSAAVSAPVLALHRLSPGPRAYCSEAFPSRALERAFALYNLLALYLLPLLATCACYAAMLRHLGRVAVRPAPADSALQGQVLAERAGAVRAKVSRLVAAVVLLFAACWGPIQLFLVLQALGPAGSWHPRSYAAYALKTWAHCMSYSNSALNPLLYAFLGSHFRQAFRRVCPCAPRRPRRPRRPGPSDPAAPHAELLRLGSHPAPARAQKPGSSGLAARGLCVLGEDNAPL
Sequence of Muscarinic acetylcholine receptor M1 (Homo sapiens) (P11229 whole entry, looked up): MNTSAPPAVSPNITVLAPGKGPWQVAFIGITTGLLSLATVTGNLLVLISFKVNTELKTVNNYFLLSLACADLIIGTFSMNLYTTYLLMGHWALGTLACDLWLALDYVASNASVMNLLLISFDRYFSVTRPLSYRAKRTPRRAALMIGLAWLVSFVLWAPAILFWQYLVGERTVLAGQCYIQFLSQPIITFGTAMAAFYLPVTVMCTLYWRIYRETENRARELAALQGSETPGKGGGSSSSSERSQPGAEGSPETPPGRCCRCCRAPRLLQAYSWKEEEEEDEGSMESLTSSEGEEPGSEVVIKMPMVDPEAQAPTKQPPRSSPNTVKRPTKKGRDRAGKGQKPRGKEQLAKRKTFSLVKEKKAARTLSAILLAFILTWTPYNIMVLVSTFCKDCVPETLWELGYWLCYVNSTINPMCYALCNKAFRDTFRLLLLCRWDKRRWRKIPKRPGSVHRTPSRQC
Sequence of Gonadotropin-releasing hormone receptor (Homo sapiens) (P30968 whole entry, looked up): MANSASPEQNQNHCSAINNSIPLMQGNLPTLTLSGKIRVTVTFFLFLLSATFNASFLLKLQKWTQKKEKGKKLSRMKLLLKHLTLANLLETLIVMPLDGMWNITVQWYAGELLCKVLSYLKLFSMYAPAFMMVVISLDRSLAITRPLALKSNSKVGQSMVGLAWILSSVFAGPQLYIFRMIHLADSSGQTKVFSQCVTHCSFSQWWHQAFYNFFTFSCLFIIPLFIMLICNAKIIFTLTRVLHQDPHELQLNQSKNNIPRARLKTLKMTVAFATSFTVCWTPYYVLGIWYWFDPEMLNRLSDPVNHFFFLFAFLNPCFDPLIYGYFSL

CSc1ccc(Cl)cc1
inactive: all assays above

c1ccc(Oc2ccccc2)cc1
inactive: all assays above

COCC(C)O (stereo not given)
inactive: all assays above

CCC(O)OCCCOC (stereo not given)
inactive: all assays above

CCCCCNCCCCC
inactive: all assays above

COc1ccc(OC)cc1
inactive: all assays above

O=C1c2c(O)cccc2Cc2cccc(O)c21
inactive: all assays above

— PubChem BioAssay (Tox21)
